Assay outcomes from PubChem.
Shown are actives, neighbours in structure and some others; about 9% of the full set was active somewhere.
JMJD2A Tudor inh – inhibitors of human JMJD2A Tudor domain; O75164; AlphaScreen JMJD2A-Tudor / H3K4me3 peptide binding; Potency, µM (series often up to 114 µM), actives largely listed as inhibitors; actives 4.4% (n = 390,000); also: nearly all actives have a fitted effect of over 50% in size
ALOX12 inh – ALOX12 (human) lipoxygenase inhibition; purified 12hLO, xylenol orange hydroperoxide absorbance; Potency, µM (highest dose often 108 µM), most hits filed as inhibitors; actives 1.1% (n = 580,000); AID 1671190
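Purified human 12hLO (150 nM final) in 25 mM Hepes, 0.01% Triton X-100, pH 7.0 was preincubated 15 min at room temperature with compound. Then 40 uM arachidonic acid was added, 30 min. Hydroperoxide was read by Fe-XO absorbance ratio 573/405 nm.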
G9a block – inhibitors of human histone lysine methyltransferase G9a. Q96KQ7. G9a H3K9 monomethylation, AlphaScreen, 2 h. Potency, µM (series often up to 102 µM), hits mostly inhibitors. actives 8.8% (n = 350,000). AID 504332; also: nearly all actives have a fitted effect of over 75% in size
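Chemiluminescent proximity detection of H3K9 monomethylation, read after 10 min bead incubation in the dark. Reaction: 20 nM G9a, 500 nM biotin-H3K9 peptide, 20 uM SAM cofactor, 2 h, room temperature, following 15 min enzyme-compound preincubation.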
HP1b binding inh – HP1-beta chromodomain-methylated histone interaction inhibition | AlphaScreen HP1-beta / biotin-H3K9me3 peptide binding | P83916 | Potency, µM (doses to about 114 µM), actives largely listed as inhibitors | AID 540317 | actives 0.56% (n = 390,000); also: nearly all actives have a fitted effect of over 70% in size
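HP1-beta protein (50 nM final) preincubated 30 min at room temperature with biotinylated H3(1-18)K9me3 peptide (50 nM) in PBS pH 7.4, 0.01% Tween-20, then compound added for 30 min. AlphaScreen streptavidin donor/nickel chelate acceptor beads (10 ug/mL final), 30 min dark, luminescence read.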
PLK1 PBD inh – PLK1 (human) polo-box domain binding inhibition; Plk1 PBD binding of FITC phosphopeptide, fluorescence polarization; Potency, µM, actives largely listed as inhibitors; actives 2.8% (n = 360,000); AID 720504; also: series mostly up to about 57 µM; nearly all actives have a fitted effect of over 65% in size
Target sequence (P53350 whole entry, looked up, the tested form may be a part): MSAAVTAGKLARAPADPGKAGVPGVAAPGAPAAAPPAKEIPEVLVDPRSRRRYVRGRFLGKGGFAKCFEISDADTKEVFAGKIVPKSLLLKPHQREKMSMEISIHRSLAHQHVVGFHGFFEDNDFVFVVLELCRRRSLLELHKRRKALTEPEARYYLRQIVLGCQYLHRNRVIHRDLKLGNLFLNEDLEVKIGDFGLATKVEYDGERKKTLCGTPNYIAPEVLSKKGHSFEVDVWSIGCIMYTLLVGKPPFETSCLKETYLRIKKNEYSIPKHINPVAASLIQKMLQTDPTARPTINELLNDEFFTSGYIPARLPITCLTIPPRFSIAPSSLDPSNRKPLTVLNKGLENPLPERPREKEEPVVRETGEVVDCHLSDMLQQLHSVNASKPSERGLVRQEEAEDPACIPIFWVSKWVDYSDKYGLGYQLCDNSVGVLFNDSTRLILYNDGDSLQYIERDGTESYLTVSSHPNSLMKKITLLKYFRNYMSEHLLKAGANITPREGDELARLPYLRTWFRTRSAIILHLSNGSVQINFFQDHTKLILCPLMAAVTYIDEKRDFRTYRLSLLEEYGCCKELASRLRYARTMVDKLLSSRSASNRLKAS
BAZ2B inh – BAZ2B (human) inhibition; AlphaScreen BAZ2B-H3K14Ac peptide displacement; Potency, µM (doses to about 114 µM), hits mostly inhibitors; actives 4.4% (n = 360,000); Q9UIF8; also: nearly all actives have a fitted effect of over 60% in size
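AlphaScreen luminescence quantifies BAZ2B engagement of H3K14Ac peptide; the protein and biotinylated peptide are both at 50 nM final, buffer PBS pH 7.4 with 0.01% Tween-20, all steps at room temperature.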
Hits are given with their value; i = inactive; ? = inconclusive; nt = no result given; ! = not active in a repeat; [ ] = dose if it differs, or a comment. Calls follow the shape of the dose curve; as a rule, active = well fitted curve in the direction sought with a large enough effect; inconclusive = small, poorly fitted or top-dose-only effect, or another doubt; inactive = no such curve, though single readings can be large; an effect the other way counts as inactive or inconclusive.

SMILES | JMJD2A Tudor inh | ALOX12 inh | G9a block | HP1b binding inh | PLK1 PBD inh | BAZ2B inh
COc1ccc(CCNCC(O)COc2ccc(Cl)cc2)cc1OC (stereo not given) | i | i | i | i | i | i
Cc1nc2ccccc2c(C)c1CC(=O)N(CC(C)C)c1c(N)n(Cc2ccccc2)c(=O)[nH]c1=O | i | i | i[0.501 µM] | i | i | i
CCc1cccc(NC(=O)Cn2c(=O)n3nc(-c4cccc(F)c4)nc3c3ccccc32)c1 | i | i | i | i | nt | i
Cc1ccc(NC(=O)N2CC3CCCN3c3ccccc32)c(C)c1 (stereo not given) | 50.1µM | i | i | ? | nt | i
CCn1c(=O)cc(N2CCN(Cc3ccccc3)CC2)[nH]c1=O | i | i | i | i | i | i
COc1ccc(N=C(C)C2C(=O)c3ccccc3C2=O)cc1 | nt | nt | nt | nt | i | nt
CC1CCC(NC(=O)CCS(=O)(=O)c2ccc3c(c2)NC(=O)CO3)CC1 (stereo not given) | ? | i | i | i | 16.8µM | i
O=C(O)c1ccc(N/N=C/c2cccc3cccnc23)cc1 | i[11.4 µM] | i | nt | i | i | 71µM
O=C1CCCC/C1=C/Nc1ccc(C(=O)O)cc1 | i | i | ? | i | i | i
O=C1c2cccc3cccc(c23)C(=O)N1Cc1cccnc1 | i | ? | i | i | i | i
Cc1cc(C)n2c(Nc3ccc4c(c3)OCCO4)c(-c3ccc(Cl)cc3)nc2n1 | ? | ? | i | i | nt | i
Clc1ccc(-c2csc(=Nc3cccnc3)n2CCCn2ccnc2)cc1Cl | 40µM | i | 11µM | ? | i | 11µM
CC1CCCN(S(=O)(=O)c2ccc(C(=O)Nc3nnc(C4CC4)o3)cc2)C1 (stereo not given) | ? | i | i | i | i | 35µM
O=C(O)C12CC3CC(C1)CC(n1ncc(NCc4ccco4)c(Cl)c1=O)(C3)C2 | i | i | 79µM | i | i | i
C=CCOc1cccc(C(=O)Nc2ncn[nH]2)c1 | i | i | ? | i | i | 56µM
CCOC(=O)c1[nH]c2c(c1C)C(=O)CC(c1ccco1)C2 (stereo not given) | 56µM | i | ? | i | i | 45µM
COC1CN(c2cccc(F)c2)C12CCN(C(=O)CCC1CCCC1)CC2 (stereo not given) | nt | i | nt | nt | nt | nt
O=C(COC(=O)c1ccco1)Nc1ccc(N2CCOCC2)cc1 | i | ? | 22µM | i | i | i
COc1cc(/C=C(\C#N)c2nc3ccc(C)cc3[nH]2)cc([N+](=O)[O-])c1O | 40µM | 45µM | nt | 35µM | ? | 13µM
CSCC[C@H](NC(=O)[C@@H]1Cc2ccccc2CN1)C(=O)NC1CCCC1 | i | i | nt | i | i | i
Cc1ccnc2nc(C(=O)OCC(=O)c3ccc(NC(=O)CC(C)C)cc3)nn12 | ? | i | nt | i | i | nt
OCCN(Cc1ccccc1)Cc1ccc(Cl)cc1Cl | 3.55µM | ? | 7.08µM | ? | i | ?
CC(=Nc1cccc(O)c1)c1sc2ccccc2c1O | i | i | ? | i | i | 40µM
CC1=CC(c2ccccc2)n2ncnc2N1 (stereo not given) | i | i | nt | i | i | nt
O=C(COC(=O)c1cccc(S(=O)(=O)N2CCc3ccccc32)c1)NCc1ccco1 | i | i | i | i | i | i
SMILES | JMJD2A Tudor inh | ALOX12 inh | G9a block | HP1b binding inh | PLK1 PBD inh | BAZ2B inh
C/C(CCc1oc2c(Br)cc(Br)cc2c1-c1ccc(C)o1)=N\O | ? | ? | ? | i | ? | ?
Cc1cccc(Oc2cc(NC(=O)Cn3cnc([N+](=O)[O-])n3)cc([N+](=O)[O-])c2)c1 | ? | ? | 14µM | i | i | ?
Cc1ccc2[nH]c(=O)c(C(c3nnnn3C3CCCC3)N(Cc3cccnc3)Cc3ccco3)cc2c1 (stereo not given) | ? | ? | i | i | i | i
COc1ccc(CN2CC3(CCN(C(=O)c4ccc(OC)cc4OC)CC3)C2=O)cc1 | nt | i | nt | nt | nt | nt
Cc1ccc(C2Cn3nnc(-c4noc(-c5sccc5C)n4)c3CO2)cc1 (stereo not given) | nt | i | nt | nt | nt | nt
CC(C)CNC(=O)NC(=O)COc1ccc(C=O)cc1 | i | i | i | i | i | ?
CN1CCN(c2nc3c(c(=O)n(C)c(=O)n3C)n2Cc2cccc3ccccc23)CC1 | i | i | 45µM | i | i | i
Cc1ccc(S(=O)(=O)N2CCCCC2)cc1NC(=O)CCc1nc2ccccc2c(=O)[nH]1 | i | i | 3.2µM | i | i | i
COc1ccc(NC(=O)C2=C(C)Nc3nc4ccccc4n3C2c2ccccc2C)cc1 (stereo not given) | nt | i | nt | nt | nt | nt
S=c1[nH]ccn1-c1c(Cl)cccc1Cl | i | i | 10µM | i | i | i
CCOc1ccc(C(CC(=O)O)NC(=O)C(CC)c2ccccc2)cc1 (stereo not given) | i | i | i | i | i | i
Cc1cccc(NC(=S)NN=C2CCCC2)c1 | nt | 14µM | nt | nt | nt | nt
N#C/C(=C\c1ccc([N+](=O)[O-])cc1)C(=O)NCCCn1ccnc1 | i | i | i | i | i | ?
Cc1nnc(NC(=O)c2ccc(S(=O)(=O)N3CC(C)OC(C)C3)cc2)o1 (stereo not given) | 2.8µM | i | i | i | i | 25µM
CCN(CC)CCCN1C(=O)C(O)=C(C(=O)c2ccc(C)o2)C1c1ccc(C)o1 (stereo not given) | ? | i | 20µM | i | i | i
COCCN1Cc2cccc(C(=O)NCCCN3CCCC3=O)c2C1=O | i | i | i | i | i | i
O=C1OCCC1Sc1nnc(-c2ccc(Cl)cc2)n1Cc1ccccc1 (stereo not given) | i | i | 11.2µM | i | i | i
Cc1cc(=O)n(Cc2ccccc2)c2c(C)cccc12 | i | i | i | i | i | i
CN(C)C(=O)c1ccc(Cl)cc1[N+](=O)[O-] | i | i | ? | i | i | i
CCN(CC)S(=O)(=O)c1ccc(C)c(NC(=O)CNCc2ccccc2OC)c1 | 11µM | i | 25µM | i | i | i
O=C(O)CCCn1cc(NC(=O)COc2ccc(F)cc2F)cn1 | i | i | i | i | i | i
COc1ccc(C=Nc2cccc3c(=O)[nH][nH]c(=O)c23)c2ccccc12 | i | i | 50µM | i | i | i
O=C1/C(=C/c2ccc(-c3ccc(F)cc3)o2)Cc2ccccc21 | nt | 17.8µM | nt | nt | nt | nt
COc1ccc(C)c2sc(N(CCCN(C)C)C(=O)c3ccc(S(=O)(=O)N4CCc5ccccc5C4)cc3)nc12 | i | ? | nt | ? | i | nt
COC(=O)[C@@H]1Cc2nc[nH]c2CN1C | nt | i | nt | nt | nt | nt
Cc1cccc(Cn2c(SCCN3CCOCC3)nc3c2c(=O)n(C)c(=O)n3C)c1 | i | i | 45µM | i | i | i
Nc1nc(N)nc(-c2ccc(Cl)cc2)n1 | i | i | i | i | i | 79µM
Cc1cccc(N2CCN(C(=O)CN3C(=O)NC(C)(C4CC4)C3=O)CC2)c1C (stereo not given) | i | i | 56µM | i | i | i
